Activity calls are given as the source filed them. Entries that show only a call come without a potency. Calls come from the whole dose curve.

The values below come from PubChem BioAssay (Tox21).
Potency is the fitted concentration of half-maximal effect.

Sequence of Androgen receptor (Homo sapiens) (P10275 whole entry, looked up): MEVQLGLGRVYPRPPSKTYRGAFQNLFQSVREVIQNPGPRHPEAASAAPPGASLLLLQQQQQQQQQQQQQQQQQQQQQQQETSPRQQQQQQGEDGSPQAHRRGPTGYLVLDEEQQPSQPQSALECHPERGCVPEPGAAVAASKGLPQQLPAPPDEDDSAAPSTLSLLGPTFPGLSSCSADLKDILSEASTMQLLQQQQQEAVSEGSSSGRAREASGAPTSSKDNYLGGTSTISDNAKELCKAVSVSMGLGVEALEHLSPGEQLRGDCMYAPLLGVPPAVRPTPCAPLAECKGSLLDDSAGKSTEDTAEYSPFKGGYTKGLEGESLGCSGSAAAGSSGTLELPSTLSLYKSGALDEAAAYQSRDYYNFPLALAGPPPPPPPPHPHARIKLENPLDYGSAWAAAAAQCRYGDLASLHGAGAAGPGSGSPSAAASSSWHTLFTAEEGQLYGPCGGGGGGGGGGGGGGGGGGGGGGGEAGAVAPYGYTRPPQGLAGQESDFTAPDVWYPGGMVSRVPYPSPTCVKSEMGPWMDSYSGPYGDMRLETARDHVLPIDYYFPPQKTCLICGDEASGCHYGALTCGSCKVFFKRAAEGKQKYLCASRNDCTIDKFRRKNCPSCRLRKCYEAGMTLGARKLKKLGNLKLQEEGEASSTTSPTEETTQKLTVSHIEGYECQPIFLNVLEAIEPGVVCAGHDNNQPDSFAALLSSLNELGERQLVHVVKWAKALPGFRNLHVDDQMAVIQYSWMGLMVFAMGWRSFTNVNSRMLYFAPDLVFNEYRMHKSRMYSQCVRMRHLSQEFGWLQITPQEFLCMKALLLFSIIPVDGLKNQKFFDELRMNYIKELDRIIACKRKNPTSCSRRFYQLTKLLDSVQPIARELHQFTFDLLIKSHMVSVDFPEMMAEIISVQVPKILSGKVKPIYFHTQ

The target in the test is Androgen receptor (Homo sapiens) (UniProt P10275). In words: qHTS assay to identify small molecule agonists of the androgen receptor (AR) signaling pathway in the presence of an antagonist (AID 1259381). Note: nearly all actives have a fitted effect of over 15% in size. Particulars: MDA-kb2 MMTV-luciferase, AR agonist + nilutamide, 16 h; series mostly up to 92.4 µM; activation: at the top concentration. The text has this:
National Center for Advancing Translational Sciences [NCATS] NIH Chemical Genomics Center [NCGC] U.S. Environmental Protection Agency [EPA] National Institutes of Environmental Health Sciences [NIEHS] National Toxicology Program [NTP] Assay overview: Androgen receptor (AR) is an important member of nuclear receptor family. Its signaling plays a critical role in AR-dependent prostate cancer and other androgen related diseases. Considerable attention has been given in the past decades to develop methods to study and screen for the environmental chemicals that have the potential to interfere with metabolic homeostasis, reproduction, developmental and behavioral functions. Therefore AR binding assay for screening against androgen agonists and antagonists can be used to identify potential endocrine disruptors. MDA-kb2 cells (from ATCC, deposited by Wilson et al.) are human breast carcinoma cells that were stably transfected with a luciferase reporter gene under control of the MMTV promoter that contains response elements for both androgen receptor (AR) and glucocorticoid receptor (GR). This particular screening for measuring luciferase reporter gene activity using MDA-kb2 cells against Tox21 10K library compounds is a confirmation study on agonist mode screening in the presence of AR-antagonist compound (Nilutamide) at 3.0uM final concentration.
Assay Protocol Summary: MDA-kb2 cells (cells cultured without CO2) were dispensed at 3,000 cells/well in 4uL of culture medium into white wall/solid-bottom 1536-well plates (Corning Life Sciences, Corning, NY) using a Multidrop Combi (Thermo Fisher Scientific Inc., Waltham, MA) dispenser. The assay plates were incubated at 37C and 0% CO2 for 5hr. One uL of 3.0uM (final concentration) Nilutamide or assay buffer was added using two separate tips of Flying Reagent Dispenser (FRD, Aurora Discovery, San Diego, CA). Then 23nL of compounds dissolved in DMSO at 15 concentrations and positive controls were transferred to the assay plates using a Pintool station (Wako, San Diego, CA). The assay plates were incubated at 37C and 0% CO2 for 16hr. For luciferase read, 4uL/well ONE-Glo reagent (Promega Corporation, Madison, WI) was added to each well of the assay plates using FRD. After 30min incubation at room temperature, the luminescence signal was measured using a ViewLux plate reader (PerkinElmer, Shelton, CT).
For `Nc1ccc2c(c1)CN1C(=O)c3ccccc3C1=N2`, the Potency was 231 nM (active).

Take `COc1cccc(O)c1O`: the “activation” value is -2.49% (inactive). For the molecule `CN(C)C(=O)Nc1ccc(Cl)c(Cl)c1`, the Potency entry is “inactive”. Consider `CN(C)CCOC(c1ccccc1)c1ccccc1`, for which the Potency result was “inactive”. In the case of `CCCCOC(=O)c1ccc(O)cc1`, the Potency entry was “inactive”. Still for that read-out and setting: next, `CCCCC1(COC(=O)CCC(=O)O)C(=O)N(c2ccccc2)N(c2ccccc2)C1=O`: “inactive”. For the molecule `O=C(Nc1ncc([N+](=O)[O-])s1)c1cccs1`, the “activation” value was -6.87% [at 42.5 µM] (inactive).

For `C1CCC(C(CC2CCCCN2)C2CCCCC2)CC1` (stereo unspecified), the “activation” value is -9.14% [at 42.5 µM] (inactive).

`CCOc1ccc(NC(C)=O)cc1`: the Potency result was “inactive”. Still for that read-out and setting: next, `COc1ccc2c(c1)c(CC(=O)O)c(C)n2C(=O)c1ccc(Cl)cc1`: “inactive”; `CCCCCCc1ccc(O)cc1O`: “inactive”.
